From PubChem BioAssay (EPA / NIEHS)
Records with an inconclusive call do not appear. Activity calls are given as the source filed them. Rule for the calls, unless noted: active = hit-call score of the fitted dose curve at least 0.9, where 1 is the maximum; inactive = score below 0.9.

Assays:
[1] = CCTE_Mundy_HCI_Cortical_NOG_NeuriteCount: CCTE's Neurite Outgrowth Assay in rat cortical cells for Neurite Count, Mundy Lab (AID 2284212);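 note: cells fixed about two days after chemical exposure began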
How it was run: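 Rat cortical primary cells; compound added 2 h post-plating, 1/10 dilution of working solution. Anti-betaIII-tubulin/AF488 ICC; ArrayScan neurite count vs DMSO.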

[2] = CCTE_Mundy_HCI_Cortical_NOG_NeuriteLength: CCTE's Neurite Outgrowth Assay in rat cortical cells for Neurite Length, Mundy Lab (AID 2284213);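 note: neurites imaged about 48 to 50 h after chemical exposure began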
How it was run: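 First, rat primary cortical cells were plated and, 2 h later, given test chemical as a 1/10 dilution. Finally, βIII-tubulin immunostaining enabled automated imaging of neurite length.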

[3] = CCTE_Mundy_HCI_Cortical_Synap_Neur_Matur_NeuriteLength: CCTE's Synaptogenesis and Neurite Maturation Assay in rat cortical cells for Neurite Length, Mundy Lab (AID 2284214)
How it was run: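 Neurite length quantified by automated high-content imaging of MAP2, synaptophysin and Hoechst staining. Rat cortical cells received chemical from DIV 7 to DIV 12 […], glial growth arrested by AraC at DIV 5; DMSO baseline.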

[4] = CCTE_Mundy_HCI_Cortical_Synap_Neur_Matur_SynapseCount: CCTE's Synaptogenesis and Neurite Maturation Assay in rat cortical cells for Synapse Count, Mundy Lab (AID 2284218)
How it was run: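 High-content imaging of synaptophysin puncta per MAP2-positive neuron (Hoechst nuclei) in rat cortical cells exposed DIV 7–12 after glial arrest with AraC at DIV 5; decrease relative to DMSO scored.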

[5] = CCTE_Mundy_HCI_Cortical_Synap_Neur_Matur_NeuriteCount: CCTE's Synaptogenesis and Neurite Maturation Assay in rat cortical cells for Neurite Count, Mundy Lab (AID 2284222)
How it was run: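 Chemical exposure runs DIV 7–12 in rat cortical cultures, glia suppressed by AraC at DIV 5; measurement is at DIV 12. Imaging-derived neurite counts are fitted against DMSO baseline.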

[6] = CCTE_Mundy_HCI_Cortical_Synap_Neur_Matur_CellBodySpotCount: CCTE's Synaptogenesis and Neurite Maturation Assay in rat cortical cells for Cell Body Spot Count, Mundy Lab (AID 2284223)
How it was run: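 Read-out: cell body-associated synaptophysin puncta per neuron, imaged after MAP2, synaptophysin and Hoechst staining. Rat cortical cells, AraC DIV 5, chemical dosing DIV 7, fixation DIV 12. Activity fitted in positive direction relative to DMSO baseline.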

[7] = CCTE_Mundy_HCI_hNP1_Pro_ResponderAvgInten: CCTE's Proliferation Assay in human neuroprogenitor cells, Mundy Lab (AID 2284224; active = hit-call score of the fitted dose curve at least 0.9, where 1 is the maximum;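 note: human neural progenitor cells hNP1 derived from WA09 embryonic stem cells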)
How it was run: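 Proliferation read as average intensity of BrdU-positive cells, imaged at 26.25 h post-dosing: chemical exposure started after 40–44 h culture, BrdU during final 4 h, paraformaldehyde fixation. Positive-direction fit relative to DMSO.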

[8] = UKN2_HCS_IMR90_cell_viability: Viability Assessment in the University of Konstanz (UKN) Leist Lab Neural Crest Cell Migration Assay in human induced IMR90 Pluripotent Stem Cells (UKN2) (AID 2284233);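 note: cells exposed to compound for 24 h after a 24 h migration phase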
How it was run: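 Viability read as calcein-AM fluorescence by high-content imaging, Hoechst co-stain, 30 min. Human iPSC (IMR90) neural crest cells had migrated 24 h into stopper-defined gaps before 24 h chemical exposure. Fitted bidirectionally relative to DMSO.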

[9] = CCTE_Mundy_HCI_Cortical_NOG_NeuronCount: CCTE's Neurite Outgrowth Assay in rat cortical cells for Neuron Count, Mundy Lab (AID 2284236; active = hit-call score of the fitted dose curve at least 0.9, where 1 is the maximum;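 note: neurons counted by imaging betaIII-tubulin and Hoechst stained cortical cells; cells exposed to compound for about 48 hours before fixation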)
How it was run: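 Read-out: neuron number by high-content imaging of betaIII-tubulin (Alexa Fluor-488) and Hoechst-labelled rat primary cortical cells.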

[10] = CCTE_Mundy_HCI_Cortical_NOG_BPCount: CCTE's Neurite Outgrowth Assay in rat cortical cells for Branch Point Count, Mundy Lab (AID 2284237);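 note: branch points counted about two days after chemical exposure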
How it was run: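 Measured 50.33 h after dosing, this morphology endpoint uses rat primary cortical cultures labelled for betaIII-tubulin. Branch points are quantified by high-content imaging, with DMSO as negative control and baseline.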

[11] = CCTE_Mundy_HCI_hNP1_Casp3_7: CCTE's Caspase-Glo 3/7 Assay in human neuroprogenitor cells for Apoptosis, Mundy Lab (AID 2284240)
How it was run: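 Luminescent caspase-3/7 readout, 26.5 h post-dose, in human neural progenitor cells from WA09 embryonic stem cells. Cells grew 40–44 h at 37 °C, 5% CO2 before chemical addition. Activity analysed as signal increase over DMSO baseline.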

[12] = CCTE_Mundy_HCI_Cortical_Synap_Neur_Matur_NeuronCount: CCTE's Synaptogenesis and Neurite Maturation Assay in rat cortical cells for Neuron Count, Mundy Lab (AID 2284242; active = hit-call score of the fitted dose curve at least 0.9, where 1 is the maximum;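 note: hits reduce neuron count versus DMSO baseline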)
How it was run: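 Neuron counts come from automated high-content imaging of Hoechst nuclei and MAP2/synaptophysin immunostaining at DIV 12, with loss of signal judged against DMSO. Cultures of rat cortical cells had glial growth arrested by AraC at DIV 5; chemical exposure began DIV 7.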

[13] = IUF_NPC2a_radial_glia_migration_120hr: Leibniz Research Institute for Environmental Medicine (IUF) 120-hour Neural Progenitor Cell Migration Assay for Radial Glia Migration (NPC2a) (AID 2284298)
How it was run: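 Hoechst-stained nuclei imaged at 120 h; algorithm maps sphere core by densest nuclei, sets migration edge at density threshold, gives radial glia migration distance (um) per well vs DMSO. hNPC spheres (0.3 mm), PDL/laminin, DMEM/F12 3:1 + 1% N2.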

[14] = IUF_NPC2a_radial_glia_migration_72hr: Leibniz Research Institute for Environmental Medicine (IUF) 72-hour Neural Progenitor Cell Migration Assay for Radial Glia Migration (NPC2a) (AID 2284299)
How it was run: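 Radial glia migration (µm, sphere core edge to migration front, four directions averaged) from brightfield images at 72 h; hNPC spheres differentiating on PDL/laminin in N2 medium, compound exposure at 7 concentrations from plating.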

[15] = IUF_NPC3_neuronal_differentiation_120hr: Leibniz Research Institute for Environmental Medicine (IUF) 120-hour Neuronal Differentiation Assay (NPC3) (AID 2284301)
How it was run: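 hNPC spheres, PDL/laminin, DMEM/F12 3:1 + 1% N2, 37C, 5% CO2; 7 concentrations + solvent control, 5 d exposure, half-change day 3. Fix 120 h; TUBB3/Hoechst ICC, CNN neuron calling; % neurons vs nuclei, DMSO-normalized.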

[16] = IUF_NPC4_neurite_length_120hr: Leibniz Research Institute for Environmental Medicine (IUF) 120-hour Neuronal Morphology Assay for Neurite Length (NPC4) (AID 2284302)
How it was run: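 hNPC spheres (0.3 mm, fetal brain GW 16-19) on PDL/laminin, DMEM:F12 3:1 + 1% N2, 37C 5% CO2; 7 concs + solvent control, day 0-5, half medium change d3; fix 120 h, TUBB3 ICC, mean neurite length um vs DMSO.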

[17] = IUF_NPC4_neurite_area_120hr: Leibniz Research Institute for Environmental Medicine (IUF) 120-hour Neuronal Morphology Assay for Neurite Area (NPC4) (AID 2284305; active = hit-call score of the fitted dose curve at least 0.9, where 1 is the maximum)
How it was run: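 hNPC spheres on PDL/laminin, N2 medium, 37C/5% CO2; dosed day 0, half-medium refresh day 3; fixed 120 h; TUBB3/Hoechst ICC, high-content imaging; neurite area = mean pixels per neuron (nuclei excluded); DMSO baseline, max 0.1%.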

[18] = IUF_NPC2-5_cytotoxicity_120hr: Cytotoxicity Assessment at 120 hours in the Leibniz Research Institute for Environmental Medicine (IUF) Neural Progenitor Cell Migration and Differentiation Assay (NPC2-5) (AID 2284307; active = hit-call score of the fitted dose curve at least 0.9, where 1 is the maximum)
How it was run: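 hNPC spheres on PDL/laminin, N2 medium, 37C; 7 concs + solvent control, DMSO ≤0.1%; 5-day exposure, half medium changed day 3. LDH in supernatant at 120 h, resazurin→resorufin fluorescence, gain-of-signal.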

[19] = IUF_NPC2-5_cell_number_120hr: Cell Number Assessment at 120 hours in the Leibniz Research Institute for Environmental Medicine (IUF) Neural Progenitor Cell Migration and Differentiation Assay (NPC2-5) (AID 2284308);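 note: count of Hoechst-stained nuclei in migration zone around plated human neural progenitor spheres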
How it was run: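 Hoechst-stained nuclei within the migration area were counted by automated high content imaging after 120 h. Single hNPC spheres differentiated on poly-D-lysine/laminin in DMEM/F12 (3:1) with 1% N2, compound present throughout, DMSO ≤0.1%.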

[20] = IUF_NPC2-5_viability_120hr: Viability Assessment at 120 hours in the Leibniz Research Institute for Environmental Medicine (IUF) Neural Progenitor Cell Migration and Differentiation Assay (NPC2-5) (AID 2284312)
How it was run: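 Human fetal neural progenitor spheres (0.3 mm) plated on poly-D-lysine/laminin in N2 differentiation medium, exposed 120 h with half-medium refresh at day 3. Viability by alamar blue resazurin fluorescence; 7 concentrations, DMSO max 0.1%.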

[21] = IUF_NPC1_cytotoxicity_72hr: Cytotoxicity Assessment at 72 hours in the Leibniz Research Institute for Environmental Medicine (IUF) Neural Progenitor Cell Proliferation Assay (NPC1) (AID 2284332; active = hit-call score of the fitted dose curve at least 0.9, where 1 is the maximum;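 note: rising LDH signal means more cytotoxicity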)
How it was run: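 Cytotoxicity by LDH membrane-integrity assay on medium supernatants, fluorescence via resazurin reduction, after 3-day single exposure of primary hNPC spheres at 37C, pH 7.2-7.6 with growth factors. Fitted upward against baseline.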

[22] = CCTE_Mundy_HCI_iCellGluta_NOG_NeuronCount: CCTE's Neurite Outgrowth Assay in iCellGluta cells for Neuron Count, Mundy Lab (AID 2284340; active = hit-call score of the fitted dose curve at least 0.9, where 1 is the maximum;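 note: cells fixed about 48 h after compound addition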)
How it was run: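 Neuron count read by automated high-content imaging of Hoechst 33342 and betaIII-tubulin/Alexa Fluor-488 labelling in human iPSC glutamatergic neurons. Activity fitted relative to DMSO.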

[23] = CCTE_Mundy_HCI_iCellGluta_NOG_NeuriteCount: CCTE's Neurite Outgrowth Assay in iCellGluta cells for Neurite Count, Mundy Lab (AID 2284342; active = hit-call score of the fitted dose curve at least 0.9, where 1 is the maximum;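 note: chemical exposure about 48 hours starting 2 hours after plating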)

Measured: AC50

CC(=O)[O-].[Tl+]
inactive: [7] | [11] | [18] | [21]
active: [1] 59.5 µM | [2] 75.3 µM | [3] 23.8 µM | [4] 31.9 µM | [5] 25.3 µM | [6] 30.1 µM | [8] 90 µM | [9] 50 µM | [10] 50 µM | [12] 15.4 µM | [13] 44.2 µM | [14] 62.7 µM | [15] 50.1 µM | [16] 34.6 µM | [17] 30.9 µM | [19] 35.4 µM | [20] 21.6 µM | [22] 31.3 µM | [23] 2.26 µM
